# According to PubChem BioAssay (NCI):
# This is part of a sample that, as a whole, favours compounds with a hit. Of some 83,000 tested, about 20% had one in any assay.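 Single-concentration screen, 48 h exposure, 96-well plates. Endpoint: percent growth. Below 10 = active.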 The source made the active and inactive calls.
# Tested on: MDA-MB-468 breast
# Test: NCI-60 one-dose screen, 48 h (100 = growth as untreated, 0 = no growth, -100 = all killed)
# Details: 10 µM unless noted
row,SMILES,growth
1,COc1ccc(-c2cnoc2-c2ccc(OC)cc2O)cc1,1% (active)
2,Nc1n[nH]c2cccc(C#Cc3cccc(NC(=O)c4cccc(C(F)(F)F)c4)c3)c12,79.3% (inactive)
3,CCN1C(=O)N(CC)C2SC(N/N=C/c3cccs3)=NC21 (stereo unspecified),32.4% (inactive)
4,COc1cc2cc(Oc3ccc(NC(=O)Nc4ccc(C(F)(F)F)cc4)cc3)c(C)nc2cc1OC,40.1% (inactive)
5,COc1ccc(-c2cn[nH]c2-c2ccc(OC)c(O)c2)cc1,47.1% (inactive)
6,CC(C)C1C2=C(NCCN1C(=O)c1ccncc1)C(C)(C)N(Cc1ccccc1)C2=O (stereo unspecified),110% (inactive)
7,C/C(=N\O)C(=O)NCCCCCC(=O)Nc1ccccc1,114% (inactive)
8,Nc1ccccc1NC(=O)c1ccc(NC(=O)C/C=C/c2cccnc2)cc1,-7.27% (active)
9,O=NN(CCCl)C(=O)NCc1ccc(-c2ccc(CNC(=O)N(CCCl)N=O)cc2)cc1,101% (inactive)
10,CCOC(=O)c1cc(C)[nH]c(=O)c1C#N,97.3% (inactive)
11,CCN(CC)CCOc1ccc(C(=C(C)c2ccc(Cl)cc2)c2ccc(OCCN(CC)CC)cc2)cc1,-81.6% (active)
12,CCOc1ccc(/C=C/C=N/NC(N)=S)cc1,80.2% (inactive)
13,O=C1CN(c2ccccc2)C(=O)C1C(=O)Nc1ccc(Cl)c(Cl)c1 (stereo unspecified),19.2% [100 µM] (inactive)
14,CC(C)N1CC(=O)N2CSCC2C1=O (stereo unspecified),92.6% (inactive)
15,O=C(NC1CC(F)C1)c1cc2cccnc2n1-c1ccc(Cl)c(Cl)c1 (stereo unspecified),101% (inactive)
16,COc1cc(OC)cc(-c2n/c(=C\c3c(O)[nH]c4ccc(OC)cc34)cc3c2=Nc2ccccc2-3)c1,88.4% (inactive)
